Pf growth 96h: inhibits malaria parasite growth, 96 h | P. falciparum luciferase reporter growth, 96 h | Potency, µM (titrated, usually from 28.7 µM), usual class: inhibitors | actives 6.9% (n = 320,000)
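Plates of compound plus infected erythrocytes (2% hematocrit, 0.05% parasitemia final) incubate 96 hours, 37 C, 5% CO2. Detection reagent added; reduced luminescence from the parasites' luciferase reporter flags inhibition.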
Shiga toxin inh: inhibitors of Shiga toxin in Vero cells; Vero cells, Shiga toxin protein synthesis inhibition reporter; inhibition, % at 38.7 µM; actives 9.2% (n = 290,000); in the data active = inhibition mostly above about 28%, no sharp cut-off; inactive = mostly below about 43%
Pf growth 48h: inhibits P. falciparum growth in the first generation, 48 h | P. falciparum luciferase growth in erythrocytes, 48 h | Potency, µM (series often up to 28.7 µM), usual class: inhibitors | actives 5.9% (n = 310,000) | AID 504832
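Read-out is firefly luciferase luminescence from an integrated reporter in P. falciparum, so falling signal marks reduced parasite growth. Infected erythrocytes were at 2% hematocrit and 0.1% parasitemia (final) in Albumax-supplemented RPMI 1640.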
Marburg entry inh: inhibitors of Marburg virus binding or cell entry. Marburg virus pseudotyped entry inhibition, cell reporter. Potency, µM (highest dose often 37.8 µM), usual class: inhibitors. actives 1.8% (n = 300,000); calls by dose curve; tested in HEK293 cells
Lassa entry inh: blocks Lassa virus binding to or entry into cells; Lassa virus pseudotype entry inhibition, cell reporter; Potency, µM (titrated, usually from 37.9 µM), most hits filed as inhibitors; actives 1.2% (n = 300,000); calls by dose curve; tested in HEK293 cells; also: nearly all actives have a fitted effect of over 50% in size
CHX counter: counter-screen hit for Shiga toxin inhibitors, cycloheximide | max response, % | actives 12% (n = 300,000) | cell reporter, cycloheximide protein synthesis inhibition counterscreen; in the data active = max response mostly above about 13%, no sharp cut-off; inactive = mostly below about 14%; also: read at 38.3 µM for the half of the compounds with a filed dose
Numbers stand for hits; 0 = inactive; ? = inconclusive; - = no result given; ! = not confirmed by another sample; [ ] = dose if it differs, or a comment. Shown are actives, neighbours in structure and some others; about 19% of the full set was active somewhere. Unless noted, calls follow the shape of the dose curve; as a rule, active = well fitted inhibition curve with a large enough effect; inconclusive = small, poorly fitted or top-dose-only effect, or another doubt; inactive = no such curve, though single readings can be large or run the other way.

SMILES	Pf growth 96h	Shiga toxin inh	Pf growth 48h	Marburg entry inh	Lassa entry inh	CHX counter
CCN(CC)C(=O)c1ccc2c3c(cccc13)C(=O)N(CCc1ccc(OC)c(OC)c1)C2=O	?	0	?	?	?	0
CC(C)n1c(-c2ccc(N(C)C)cc2)nc2ccccc21	0[5.75 µM]	114	0	0	?	29
Cc1cc(C(=O)Nc2sccc2C(N)=O)c(C)o1	-	-	-	?	0	-
CC(C)CNS(=O)(=O)c1ccc(OCC(=O)NCC2CCCO2)c(Cl)c1 (stereo unspecified)	?	0	0	0	0	0
CN(C)CC/C=C1/c2ccc(F)cc2Sc2ccc(Cl)cc21	-	-	-	13µM	?	-
CN1CC[C@@]2(C)c3cc(OC(=O)Nc4ccccc4)ccc3N(C)[C@@H]12	-	-	-	0	0	-
Cc1ccc(/C=c2\sc3nc(-c4cccs4)nn3c2=O)o1	-	0	0	0	0	0
Cc1ccc(-n2c3c(c(=O)[nH]c2=O)C(C(F)(F)F)(C(F)(F)F)NC(=O)N3)cc1	0	0	0	0	0	0
Fc1ccc(-c2csc(-c3ccncc3)n2)cc1	0	49	0	0	0	31
Cc1[nH]n(-c2ccccc2)c(=O)c1C(c1ccccc1[N+](=O)[O-])C(C#N)C#N (stereo unspecified)	0	0	0	-	-	0
CCCCC(=O)N1C/C=C\C(c2ccc(OC)cc2)N(Cc2ccc(F)cc2)C(=O)[C@H]1Cc1ccccc1 (stereo partly specified)	10µM	0	12µM	-	-	0
Cc1ccccc1NC(=S)NCc1cccn1C	0	0	0	0	0	0
CCSC1=NCCN1C(=O)Cc1ccc(-c2ccccc2)cc1	0	0	?	0	0	0
COc1ccc(-c2cn3cc(C)ccc3n2)cc1OC	0	55	0	?	?	33
N#CC1(c2nc3ccccc3[nH]2)CC1c1ccc2c(c1)OCO2 (stereo unspecified)	-	0	0	0	0	0
CCN(CC)CCCCCCCCOC(=O)c1cc(OC)c(OC)c(OC)c1	10µM	-	9.3µM	23µM	?	-
C/C(=N/Nc1nc(-c2ccc(Cl)cc2)cs1)c1cccs1	-	0	?	?	0	0
CC(=O)Nc1cccc(-c2csc(Nc3cc(C)ccn3)n2)c1	0	127	0	?	0	41
COc1ccc(-c2nc3cc(NC(=O)c4ccc(C)cc4)ccc3o2)cc1Cl	-	-	-	-	0	-
Cc1cc(C(F)(F)F)nn1CC(=O)NC[C@H]1CCCO1	-	-	-	0	-	-
C(=C\c1ccccc1)/C=N/Nc1nncc(-c2ccccc2)n1	0	0	0	0	0	0
O=C(Nc1ccccc1C(=O)O)c1cccc(NC(=O)c2ccccc2Cl)c1	10µM	-	0	-	-	0
Cc1nonc1C(=O)N/N=C/c1ccccc1	0	87	0	?	0	39
CC(=O)Nc1cccc(C(=O)OC(C(=O)c2ccc(C)cc2)c2ccccc2)c1 (stereo unspecified)	0	0	1.47µM	0	?	0
Cc1ccc(-c2csc(N/N=C/C=C/c3ccccc3)n2)cc1	0	0	?	0	0	16.3
SMILES	Pf growth 96h	Shiga toxin inh	Pf growth 48h	Marburg entry inh	Lassa entry inh	CHX counter
Cc1nc2sc(C(c3ccccc3)N3CC(C)OC(C)C3)c(O)n2n1 (stereo unspecified)	?	0	0	0	0	0
CCCCN(CCCNC(=O)CN1N=C(c2ccc(C)cc2)CCC1=O)c1ccccc1	-	-	-	-	0	-
COC(=O)C(C(=O)Nc1ncccn1)C1CCCCCC1 (stereo unspecified)	0	0	0	0	0	0
COc1ccc(NC(=O)c2cc3c(=O)[nH]c4ccccc4c3n2C)cc1Cl	-	-	-	0	0	-
CC(=O)c1ccc(NC(=O)C2(c3ccccc3)CCOCC2)cc1	0	111.8	0	0	0	36.6
O=C(NC(=O)c1c(F)cccc1F)O/N=C1\CCCc2occc21	0	0	2.33µM	-	-	0
CC(C)[n+]1ccn(C2=C([O-])c3ccccc3C(=O)/C2=N\S(=O)(=O)c2ccccc2)c1	?	0	6.57µM	?	0	0
COc1cc(/C=N/Nc2ccc(Cl)c(C(=O)O)c2)ccc1OCC(=O)N1C(C)CCCC1C (stereo unspecified)	?	59	0	?	0	0
Cc1cc(C(=O)NN=C2CC(=O)CC(C)(C)C2)c(C)o1	-	-	-	?	0	-
CC(=O)c1cccc(NC(=O)c2ccc(-c3ccccc3[N+](=O)[O-])o2)c1	0	51	0	4.6µM	?	70
CCOc1ccccc1NC(=O)c1c(Br)cnn1C	0	0	0	0	0	0
C[C@H]1COC2=C1C(=O)C(=O)c1c2ccc2c1CCCC2(C)C	?	59	?	-	-	26
CC(C)C(NC(=O)C(NC(=O)C1OC2OC(C)(C)OC2C2OC(C)(C)OC12)C(C)C)C(=O)O (stereo unspecified)	0	31	0	0	0	15
COc1ccccc1Nc1nc(N)nc(CSc2nncn2C)n1	0	0	-	0	0	0
Cc1cc2ccccc2c(=O)n1CC(=O)NCC(=O)N1CCN(c2cccc(Cl)c2)CC1	0	0	0	0	0	0
CCOC(=O)Nc1ccc(S(=O)(=O)Nc2cc(C)on2)cc1	0	0	0	0	0	0
S=C(c1ccc(-c2ccccc2)cc1)N1CCOCC1	?	0	0	?	0	0
C=CCc1c(C)nc(-c2ccccc2)nc1N/N=C/c1ccncc1	?	0	?	?	0	23
CCn1nnc(NC(=O)c2cc3ccccc3o2)n1	-	81	0	?	0	30
N/C(CCS(=O)(=O)c1ccc(Cl)cc1)=N\OC(=O)c1ccccc1Cl	?	0	?	0	0	0
CCCCCC(=O)Nc1ccc(-c2nnc3n2CCCCC3)cc1	?	0	?	?	0	0
Cc1ccc(C(=O)Nc2nc(C)c(C(=O)Nc3ccc4c(c3)CCC4)s2)cc1	0	48	0	1.1µM	?	45
Cc1c(Cl)cccc1NC(=O)c1ccc(C(=O)Nc2cccc(Cl)c2C)cc1	-	-	-	-	0	-
Cc1[nH]c2ccccc2c1C(=O)CSC(=S)N1CCCCC1	0	85	0	0	?	95
Cn1nnc(NC(=S)NC(=O)c2cc3ccccc3o2)n1	?	0	0	-	-	11
SMILES	Pf growth 96h	Shiga toxin inh	Pf growth 48h	Marburg entry inh	Lassa entry inh	CHX counter
Cc1ccccc1NC(=O)c1cccnc1	0	0	0	-	-	0
Cn1nnc(NC(=O)c2ccccc2)n1	13µM	0	0	0	0	0
CCCN(CCC)C(=O)Nc1ccc(F)cc1F	0	0	0	0	0	0
Nc1ccc(Br)c2c1C(=O)c1ccccc1C2=O	0	0	?	0	0	28
ClCc1csc(N/N=C/c2cccs2)n1	0	39.0	0	-	-	17.5
COc1ccc(OC)c(N)c1	16.5µM	0	9.28µM	0	0	0
Cc1cccc(N2C(=O)/C(=C/c3ccccn3)SC2=S)c1	0	0	0	-	-	0
S=c1[nH]nc(Nc2cccc3ccccc23)s1	0	0	0	0	0	0
COc1nc(NCc2ccco2)nc(NC2CCCCC2)n1	0	0	0	0	0	26
COc1cc(C(=O)OCCCN2CCOCC2)ccc1O	0	0	0	0	0	17
Cc1ccc(OCC(=O)c2cc(C)n(CC(F)(F)F)c2C)c([N+](=O)[O-])n1	0[1.15 µM]	0	0	0	0	0

Bioassay records from PubChem BioAssay.
